Data on 39 sequences can be found in PMC5700166.

This assay addresses T1, GST-Nv-NF-kB (Ser allele) (Nematostella vectensis, UniProt A7UNT2 2-411).
T1 sequence: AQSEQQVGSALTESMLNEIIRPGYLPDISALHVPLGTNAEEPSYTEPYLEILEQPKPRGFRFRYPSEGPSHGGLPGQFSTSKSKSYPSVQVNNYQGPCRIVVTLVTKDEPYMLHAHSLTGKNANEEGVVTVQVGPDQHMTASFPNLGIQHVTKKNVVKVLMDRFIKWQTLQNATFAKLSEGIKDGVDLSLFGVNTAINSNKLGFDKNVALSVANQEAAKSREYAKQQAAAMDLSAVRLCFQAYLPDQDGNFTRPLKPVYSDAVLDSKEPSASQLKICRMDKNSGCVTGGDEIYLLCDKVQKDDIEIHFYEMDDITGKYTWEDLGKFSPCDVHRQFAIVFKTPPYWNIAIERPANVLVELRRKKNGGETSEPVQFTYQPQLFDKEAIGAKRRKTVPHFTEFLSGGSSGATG
Put plainly: protein-binding microarray (PBM); PBM: ~300 nM protein, 6 mM HEPES pH 7.8, 80 mM KCl, 0.5 mM EDTA, 0.5 mM EGTA, 6% glycerol, 35 ng/ul poly-dIdC, 1% milk, 1 h, room temperature; Ap Aiptasia and Nv Nematostella (sea anemones) / Co Capsaspora / Aq Amphimedon (sponge) / Dm Drosophila / Hu human; RHD is the Rel homology domain; high values mean tight binding. To be noted: dsDNA, one strand shown.
In the case of “CCGATTAACATCAGGGGGGGACATGATGTTAATCGGGTCTTGATTCGCTTGACGCTGCTG”, the binding signal was 4.34 z-score.
Sequence “CCGATTAACATCAAACCACCCCCTGATGTTAATCGGGTCTTGATTCGCTTGACGCTGCTG” displayed a binding signal of 3.66 z-score.
In turn, “CCGATTAACATCAGGGCTCCCCCTGATGTTAATCGGGTCTTGATTCGCTTGACGCTGCTG” yielded a binding signal of 5.09 z-score.
Next, “CCGATTAACATCAGTGTCCCGTTTGATGTTAATCGGGTCTTGATTCGCTTGACGCTGCTG”: 1.48 z-score; “CCGATTAACATCATGCCCGGGAATGATGTTAATCGGGTCTTGATTCGCTTGACGCTGCTG”: 1.07 z-score; “CCGATTAACATCAGGGGCTTACCTGATGTTAATCGGGTCTTGATTCGCTTGACGCTGCTG”: 3.61 z-score.
Consider “CCGATTAACATCAGGGACGCCCCTGATGTTAATCGGGTCTTGATTCGCTTGACGCTGCTG”, for which the binding signal is 3.51 z-score.
Turning to “CCGATTAACATCAGGGGGTTCACTGATGTTAATCGGGTCTTGATTCGCTTGACGCTGCTG”, the binding signal stood at 4.69 z-score.
Sequence “CCGATTAACATCAAAAGCCCCCTTGATGTTAATCGGGTCTTGATTCGCTTGACGCTGCTG” registered a binding signal of 5.65 z-score.
Then “CCGATTAACATCAAAAGGAAATTTGATGTTAATCGGGTCTTGATTCGCTTGACGCTGCTG”, with 1.08 z-score; and “CCGATTAACATCAGCCCCCCCCATGATGTTAATCGGGTCTTGATTCGCTTGACGCTGCTG”, with 2.7 z-score; and “CCGATTAACATCACGGAAAAACCTGATGTTAATCGGGTCTTGATTCGCTTGACGCTGCTG”, with 1.31 z-score.
On to “CCGATTAACATCACGCGTCTACCTGATGTTAATCGGGTCTTGATTCGCTTGACGCTGCTG”, for which the binding signal came to 1.34 z-score.
In the case of “CCGATTAACATCACGTGGGGCGTTGATGTTAATCGGGTCTTGATTCGCTTGACGCTGCTG”, the binding signal was 1.01 z-score.
Sequence “CCGATTAACATCAAAAATGCCCCTGATGTTAATCGGGTCTTGATTCGCTTGACGCTGCTG” registered a binding signal of 6.13 z-score.
In turn, “CCGATTAACATCACCCCCCCCCCTGATGTTAATCGGGTCTTGATTCGCTTGACGCTGCTG” had a binding signal of 5.24 z-score.
The sequence “CCGATTAACATCAAACGTTCCCCTGATGTTAATCGGGTCTTGATTCGCTTGACGCTGCTG” yielded a binding signal of 6.33 z-score.
“CCGATTAACATCAGGGGGGTTACTGATGTTAATCGGGTCTTGATTCGCTTGACGCTGCTG” yielded a binding signal of 4.18 z-score.
Sequence “CCGATTAACATCAGGGGCTTCCATGATGTTAATCGGGTCTTGATTCGCTTGACGCTGCTG” showed a binding signal of 3.55 z-score.
Next, “CCGATTAACATCAGAAGTCCCCCTGATGTTAATCGGGTCTTGATTCGCTTGACGCTGCTG”: 6.47 z-score.
Then “CCGATTAACATCATACTTCCCCATGATGTTAATCGGGTCTTGATTCGCTTGACGCTGCTG”, with 6.52 z-score; and “CCGATTAACATCAAGGGGGGGGGTGATGTTAATCGGGTCTTGATTCGCTTGACGCTGCTG”, with 4.84 z-score; and “CCGATTAACATCAAAAATATTCCTGATGTTAATCGGGTCTTGATTCGCTTGACGCTGCTG”, with 1.03 z-score.
Then “CCGATTAACATCAGAAACTTCCCTGATGTTAATCGGGTCTTGATTCGCTTGACGCTGCTG”, with 4.61 z-score; and “CCGATTAACATCACTAAACCCCCTGATGTTAATCGGGTCTTGATTCGCTTGACGCTGCTG”, with 6.49 z-score; and “CCGATTAACATCAACTCCCCCCATGATGTTAATCGGGTCTTGATTCGCTTGACGCTGCTG”, with 4.05 z-score.
Turning to “CCGATTAACATCAGGGGGAGCACTGATGTTAATCGGGTCTTGATTCGCTTGACGCTGCTG”, the binding signal is 4.71 z-score.
As for “CCGATTAACATCAGGGGGAACACTGATGTTAATCGGGTCTTGATTCGCTTGACGCTGCTG”, the binding signal is 6.37 z-score.
The sequence “CCGATTAACATCAGGAGATCCCCTGATGTTAATCGGGTCTTGATTCGCTTGACGCTGCTG” returned a binding signal of 6.55 z-score.
In turn, “CCGATTAACATCACCGAACCCCCTGATGTTAATCGGGTCTTGATTCGCTTGACGCTGCTG” yielded a binding signal of 5.24 z-score.
Next, “CCGATTAACATCAGGATGTCCCCTGATGTTAATCGGGTCTTGATTCGCTTGACGCTGCTG”: 4.5 z-score; “CCGATTAACATCAAGGGGGGGGATGATGTTAATCGGGTCTTGATTCGCTTGACGCTGCTG”: 5.62 z-score; “CCGATTAACATCACGGAATTCCCTGATGTTAATCGGGTCTTGATTCGCTTGACGCTGCTG”: 6.06 z-score.
The sequence “CCGATTAACATCACCCCCTCCCCTGATGTTAATCGGGTCTTGATTCGCTTGACGCTGCTG” showed a binding signal of 3.78 z-score.
In the case of “CCGATTAACATCAGAAACCCCCATGATGTTAATCGGGTCTTGATTCGCTTGACGCTGCTG”, the binding signal worked out at 6.17 z-score.
In turn, “CCGATTAACATCAGGGGGGGAACTGATGTTAATCGGGTCTTGATTCGCTTGACGCTGCTG” displayed a binding signal of 6.12 z-score.
Next, “CCGATTAACATCAAAAAACCCCATGATGTTAATCGGGTCTTGATTCGCTTGACGCTGCTG”: 6.05 z-score.
Sequence “CCGATTAACATCAAGCTCTAAGGTGATGTTAATCGGGTCTTGATTCGCTTGACGCTGCTG” returned a binding signal of 1 z-score.
“CCGATTAACATCAGGGGACGTTATGATGTTAATCGGGTCTTGATTCGCTTGACGCTGCTG” gave a binding signal of 4.91 z-score.
